{
  "source": "PubChem BioAssay AID1259313",
  "about": "(Sanford-Burnham Center for Chemical Genomics, 2017)",
  "note": "Among all 340,000 compounds or so, about 8,500 (2.5%) were called active. The sample as a whole holds a higher share of actives than the screen did. A number with no mark means an inactive call.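 The calls were made as follows: active = melting temperature shift of at least 10% of the positive control shift, at one fixed dose; inactive = the rest.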",
  "data": [
    {"test_system": "Glutamate receptor ionotropic, NMDA 3A (GRIN3A) ligand-binding domain", "experiment": "NR3A LBD thermal stabilization by compounds – biophysical, differential scanning fluorimetry, uHTS, primary screen (AID 1259313)", "settings": "at 25 µM, active compounds read high, 0% = protein alone, 100% = glycine-bound protein", "values": [
      {"smiles": "CCc1ccnc(NS(=O)(=O)c2ccc3c(c2)OCCO3)c1", "Tm shift relative to glycine control": "-2.2%"},
      {"smiles": "Cc1nc2ccc(NC(=S)N3CCC(C)CC3)cc2nc1C", "Tm shift relative to glycine control": "-0.26%"},
      {"smiles": "Cc1cc(C)c2cc(CN(Cc3cccs3)Cc3nnnn3CC3CCCO3)c(=O)[nH]c2c1", "note": "(stereo not given)", "Tm shift relative to glycine control": "-5.51%"},
      {"smiles": "Cn1cccc1C1(C(F)(F)F)NCCNC1=O", "note": "(stereo not given)", "Tm shift relative to glycine control": "-0.65%"},
      {"smiles": "COc1ccc([C@H]2CC(=O)C=C(/C=C/c3ccc(Cl)cc3)C2)cc1", "Tm shift relative to glycine control": "25.2% (active)"},
      {"smiles": "O=C(NC(=S)Nc1cccc(-c2ccc(CO)o2)c1)c1cccs1", "Tm shift relative to glycine control": "-18.4%"},
      {"smiles": "COc1ccc(Br)cc1CN(C)CC(=O)Nc1cc([N+](=O)[O-])ccc1OC", "Tm shift relative to glycine control": "-12.7%"},
      {"smiles": "CCC1SC2=NCCN2C1(O)c1ccc(Cl)cc1", "note": "(stereo not given)", "Tm shift relative to glycine control": "-1.83%"},
      {"smiles": "Cc1ccc(C(=O)NC2CCCC(C)C2C)cc1S(=O)(=O)N1CCCCC1", "note": "(stereo not given)", "Tm shift relative to glycine control": "20.8% (active)"},
      {"smiles": "CN(C)CCCNC(=S)NCc1ccc(Cl)cc1", "Tm shift relative to glycine control": "2.67%"},
      {"smiles": "COc1cc(NC(=O)c2ccccc2NS(=O)(=O)c2ccc(Cl)s2)cc(OC)c1", "Tm shift relative to glycine control": "21.3% (active)"},
      {"smiles": "COc1ccc(NC(=O)NCCN2CCN(c3ccc(C)cc3)CC2)c(Cl)c1", "Tm shift relative to glycine control": "-3.16%"},
      {"smiles": "O=C(CC(NS(=O)(=O)c1ccc(Cl)cc1)c1ccco1)NC1CCCC1", "note": "(stereo not given)", "Tm shift relative to glycine control": "-0.32%"},
      {"smiles": "CCN(CC)S(=O)(=O)c1ccc(C(=O)N2CCN(C3=NS(=O)(=O)c4ccccc43)CC2)cc1", "Tm shift relative to glycine control": "0.26%"},
      {"smiles": "CCn1c(Cc2cccs2)nnc1SCC(=O)c1ccc(C)cc1", "Tm shift relative to glycine control": "11.2% (active)"},
      {"smiles": "C/C=C/C(=O)OCc1csc(CC(=O)Nc2ccccc2C)n1", "Tm shift relative to glycine control": "-1.3%"},
      {"smiles": "Cc1ccc(C)c(NC(=S)NNC(=S)Nc2ccc(C(C)C)cc2)c1", "Tm shift relative to glycine control": "12.8% (active)"},
      {"smiles": "COc1ccc2[nH]cc(/C=C(/C#N)S(=O)(=O)c3ccccc3)c2c1", "Tm shift relative to glycine control": "13.2% (active)"},
      {"smiles": "COCC(C)N=CC1=C(O)CC(C)(C)CC1=O", "note": "(stereo not given)", "Tm shift relative to glycine control": "1.32%"},
      {"smiles": "Cc1ccc(C)c(NC(=O)COC(=O)Cn2c(C)csc2=O)c1", "Tm shift relative to glycine control": "3.33%"},
      {"smiles": "O=C(NNC(=O)c1cccc(S(=O)(=O)Nc2ccc(Cl)cc2)c1)c1ccc(=O)[nH]c1", "Tm shift relative to glycine control": "0.33%"},
      {"smiles": "O=C(CN1C(=O)CC(c2ccccc2)=Nc2ccccc21)NC1CCCCC1", "Tm shift relative to glycine control": "300% (active)"},
      {"smiles": "Cc1cccc([C@H]2[C@@H]3C=CC[C@@H](C)[C@@H]3C(=O)N2Cc2ccccc2)c1", "Tm shift relative to glycine control": "0.67%"},
      {"smiles": "Cc1ccc(CNC(=O)Cn2cnc3c(NCc4ccccc4)ncnc32)o1", "Tm shift relative to glycine control": "3%"},
      {"smiles": "O=C(O)c1cccc(NC(=O)c2cc(-c3cccc(Cl)c3)nc3ccccc23)c1", "Tm shift relative to glycine control": "-12.1%"}
    ]}
  ]
}
